Results from PubChem BioAssay AID1159580 (chemical genetic matrix, 2015).
The whole screen tested about 5,500 compounds, of which about 2,000 (36%) were called active. About 18% were inconclusive and are not listed. No stated cut-off is given here; in the data, active means normalized growth mostly below about 0.91 (no sharp cut-off); inconclusive means no clear call, values can overlap the other calls; inactive means mostly above about 0.92. The list shows a part of the results.

Experiment: chemical genetic growth profiling, strain panel (AID 1159580);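 further: tested at 20 µM; growth read once vehicle control cultures reached saturation at 30 °C; 1 = growth at the plate median or of vehicle wells; lower values mean less growth of the strain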
Settings: S. cerevisiae deletion strains, growth OD

Measured: normalized growth

C[C@H]1C[C@@H](O)[C@]2(O)[C@@]13CC(=O)OC[C@@]2(C)[C@](C)(O)C(=O)C3
inactive: locus YAL021C, strain ccr4, active compounds read low 1.02 | locus YAL026C, strain drs2, active compounds read low 1.04 | locus YAL030W, strain snc1, active compounds read low 1.02 | locus YBL061C, strain skt5, active compounds read low 1.02 | locus YBR009C, strain hhf1, active compounds read low 1.02 | locus YBR023C, strain chs3, active compounds read low 1.03 | locus YBR171W, strain sec66, active compounds read low 1.03 | locus YBR231C, strain swc5, active compounds read low 1.03 | locus YBR279W, strain paf1, active compounds read low 1.03 | locus YCL011C, strain gbp2, active compounds read low 1.02 | locus YCL016C, strain dcc1, active compounds read low 1.02 | locus YCL061C, strain MRC1, active compounds read low 1.02 | locus YCL069W, strain vba3, active compounds read low 1.02 | locus YCR088W, strain abp1, active compounds read low 1.02 | locus YDL005C, strain med2, active compounds read low 1.03 | locus YDL040C, strain nat1, active compounds read low 1.02 | locus YDR001C, strain nth1, active compounds read low 1.02 | locus YDR069C, strain doa4, active compounds read low 1.04 | locus YDR137W, strain rgp1, active compounds read low 1.03 | locus YDR159W, strain sac3, active compounds read low 1.05 | locus YDR195W, strain ref2 1.02 | locus YDR297W, strain sur2, active compounds read low 1.03 | locus YDR334W, strain swr1, active compounds read low 1.03 | locus YDR335W, strain msn5, active compounds read low 1.03 | locus YDR392W, strain spt3, active compounds read low 0.974 | locus YEL003W, strain gim4, active compounds read low 1.04 | locus YEL037C, strain rad23, active compounds read low 1.03 | locus YEL061C, strain CIN8 (second series), active compounds read low 1.03 | locus YER015W, strain faa2, active compounds read low 1.02 | locus YER016W, strain bim1, active compounds read low 1.02 | locus YER111C, strain swi4, active compounds read low 1.04 | locus YER155C, strain BEM2 (second series), active compounds read low 1.05 | locus YFR010W, strain ubp6, active compounds read low 1.03 | locus YGL167C, strain pmr1, active compounds read low 1.02 | locus YGL173C, strain kem1, active compounds read low 1.02 | locus YGL227W, strain vid30, active compounds read low 1.03 | locus YGL240W, strain doc1, active compounds read low 1.02 | locus YGL253W, strain hxk2, active compounds read low 1.03 | locus YHR013C, strain ard1, active compounds read low 1.04 | locus YHR027C, strain rpn1, active compounds read low 1.02 | locus YHR030C, strain SLT2, active compounds read low 1.08 | locus YHR079C, strain IRE1, active compounds read low 1.05 | locus YHR142W, strain chs7, active compounds read low 1.04 | locus YJL092W, strain hpr5, active compounds read low 1.03 | locus YJL095W, strain BCK1 (second series), active compounds read low 1.03 | locus YJL095W, strain BCK1, active compounds read low 1.05 | locus YJL115W, strain asf1, active compounds read low 1.05 | locus YJL129C, strain trk1, active compounds read low 1.06 | locus YJL154C, strain vps35, active compounds read low 1.01 | locus YJL164C, strain tpk1, active compounds read low 1.02 | locus YJL166W, strain qcr8, active compounds read low 1.02 | locus YJL187C, strain SWE1, active compounds read low 1.02 | locus YJR066W, strain TOR1, active compounds read low 0.995 | locus YKL160W, strain elf1, active compounds read low 1.02 | locus YKR026C, strain gcn3, active compounds read low 1 | locus YKR091W, strain srl3, active compounds read low 1.02 | locus YLL001W, strain dnm1, active compounds read low 1.02 | locus YLL026W, active compounds read low 1.03 | locus YLL041C, strain sdh2, active compounds read low 1.02 | locus YLR027C, strain aat2, active compounds read low 1.02 | locus YLR113W, strain HOG1, active compounds read low 1.07 | locus YLR221C, strain rsa3, active compounds read low 1.03 | locus YLR258W, strain gsy2, active compounds read low 1.02 | locus YLR262C, strain YPT6 (second series), active compounds read low 1.03 | locus YLR320W, strain mms22, active compounds read low 1.03 | locus YLR342W, strain FKS1, active compounds read low 1.03 | locus YLR357W, strain rsc2, active compounds read low 1.07 | locus YLR370C, strain arc18, active compounds read low 1.02 | locus YLR384C, strain iki3, active compounds read low 1.02 | locus YML120C, strain ndi1, active compounds read low 1.01 | locus YMR058W, strain fet3, active compounds read low 1.03 | locus YMR125W, strain sto1, active compounds read low 1.05 | locus YMR129W, active compounds read low 1.02 | locus YMR205C, strain PFK2, active compounds read low 1.04 | locus YMR231W, strain pep5, active compounds read low 1.03 | locus YNL071W, strain lat1, active compounds read low 1.03 | locus YNL183C, strain NPR1, active compounds read low 0.984 | locus YNL209W, strain ssb2, active compounds read low 1.02 | locus YNL248C, strain rpa49, active compounds read low 1.03 | locus YNL322C, strain KRE1 (second series), active compounds read low 1.02 | locus YNR049C, strain mso1, active compounds read low 1.03 | locus YOR001W, strain rrp6, active compounds read low 1.03 | locus YOR070C, strain gyp1, active compounds read low 1.02 | locus YOR080W, strain dia2, active compounds read low 1.03 | locus YOR083W, strain WHI5, active compounds read low 1.01 | locus YOR106W, strain vam3, active compounds read low 1.02 | locus YOR231W, strain MKK1, active compounds read low 1.06 | locus YOR265W, strain rbl2, active compounds read low 1.02 | locus YOR270C, strain vph1, active compounds read low 1.09 | locus YOR290C, strain snf2, active compounds read low 0.993 | locus YPL051W, strain arl3, active compounds read low 1.02 | locus YPL078C, strain atp4, active compounds read low 1.03 | locus YPL106C, strain sse1, active compounds read low 1.02 | locus YPL240C, strain hsp82, active compounds read low 1.03 | locus YPL256C, strain CLN2, active compounds read low 1.05

Cc1nc(-c2ccc(-c3ccc(C(=O)N4CCc5cc6c(cc54)C4(CCN(C)CC4)CO6)cc3)c(C)c2)no1
active: locus YCL061C, strain MRC1 (second series), active compounds read low 0.902 | locus YJR075W, strain HOC1, active compounds read low 0.898 | locus YNL322C, strain KRE1, active compounds read low 0.64 | locus YOR083W, strain WHI5 (second series), active compounds read low 0.677 | locus YPL241C, strain CIN2, active compounds read low 0.907
inactive: locus YAL040C, strain CLN3, active compounds read low 0.967 | locus YDR363W, strain ESC2, active compounds read low 0.991 | locus YER002W, strain NOP16, active compounds read low 0.991 | locus YMR263W, strain SAP30, active compounds read low 1 | locus YNL175C, strain NOP13, active compounds read low 0.964 | locus YNL197C, strain WHI3, active compounds read low 0.989 | locus YNL224C, strain SQS1, active compounds read low 0.961 | locus YPL055C, strain LGE1, active compounds read low 1.04
